Data published in PubChem BioAssay (EPA / NIEHS).
Several values for one entry are separate records, joined by “and”; a condition that tells them apart may be missing. Identical values can stand only once. Some compounds were tested as several samples or in several runs, with calls that do not always agree. Activity calls are given as the source filed them. Rule for the calls: active = hit-call score of the fitted dose curve at least 0.9, where 1 is the maximum; inactive = score below 0.9.

Test: BSK_SAg_SRB: Viability Assessment in the BioMAP Diversity Plus: SAg Assay (AID 2283096);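 note: cells read one day after compound addition; hits may be either gain or loss of signal compared with DMSO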
Details: primary human HUVEC with PBMC
In short: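 Human umbilical vein endothelial cells co-cultured with PBMC, read 24 h after compound dosing. Total protein measured by sulforhodamine B staining (0.1% SRB after 10% TCA fixation, absorbance 560 nm); bidirectional fit versus DMSO baseline.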

Q: For `CCCCCCCC(=O)O`, which outcome is on record?
A: inactive

Q: For `OC1CCC(C2CCCCC2)CC1` (centres undefined), which outcome is on record?
A: inactive

Q: With `CC(C)CCCCCCOC(=O)CCCCC(=O)OCCCCCCC(C)C` as the compound, how does the outcome read?
A: inactive

Q: Which outcome does the source give for `CCCCOCCO` here?
A: inactive

Q: With `OC1CCCCC1` as the compound, how does the outcome read?
A: inactive

Q: Which outcome does the source give for `CCCCCCCCC(=O)O` here?
A: inactive

Q: What does the source list for `OCCC(F)(F)C(F)(F)C(F)(F)C(F)(F)C(F)(F)C(F)(F)C(F)(F)C(F)(F)F`?
A: AC50: 17.2 µM (active) and 21.1 µM (active); outcome: inactive

Q: For `Oc1cccc(O)c1`, which outcome is on record?
A: inactive

Q: With `c1ccc2cc3c(ccc4ccccc43)cc2c1` as the compound, how does the outcome read?
A: inactive

Q: With `NCC(F)(F)C(F)(F)C(F)(F)C(F)(F)C(F)(F)C(F)(F)C(F)(F)F` as the compound, how does the outcome read?
A: inactive

Q: With `O=c1c(-c2ccc(O)cc2)coc2cc(O)ccc12` as the compound, how does the outcome read?
A: inactive

Q: For `CCc1ccc(CCOc2ccc(CC3SC(=O)NC3=O)cc2)nc1` (centres undefined), which outcome is on record?
A: inactive

Q: Which outcome does the source give for `CCC(C)(C)C1CCC(O)CC1` (centres undefined) here?
A: inactive

Q: For `CN1CCN(c2ccccc2/C=C2\SCCN(c3ccc(Cl)c(Cl)c3)C2=O)CC1`, which AC50 is on record?
A: 5.22 µM (active)

Q: With `CN(C)C=O` as the compound, how does the outcome read?
A: inactive

Q: Which AC50 does the source give for `CCCCCCCCCCCCN1CCCC1=O` here?
A: 30.9 µM (active)

Q: For `CCCCCCC(=O)O`, which outcome is on record?
A: inactive

Q: Which results are given for `OCCC(F)(F)C(F)(F)C(F)(F)C(F)(F)C(F)(F)C(F)(F)F`?
A: AC50: 53.1 µM (active); outcome: inactive

Q: With `C=C(C)C(=O)OCCC(F)(F)C(F)(F)C(F)(F)C(F)(F)C(F)(F)C(F)(F)F` as the compound, how does the outcome read?
A: inactive

Q: With `COCC(C)O` (centres undefined) as the compound, how does the outcome read?
A: inactive

Q: With `CCOC(=O)CC(O)(CC(=O)OCC)C(=O)OCC` as the compound, how does the outcome read?
A: inactive

Q: With `Cc1cc(CCN2CCN(c3nsc4ccccc34)CC2)cc2c1NC(=O)CC2(C)C` as the compound, how does the AC50 read?
A: 33.9 µM (active)

Q: With `CC(C)(C)c1cccc(C(C)(C)C)c1O` as the compound, how does the outcome read?
A: inactive

Q: With `CC(C)(C)c1cc(C(C)(C)C)c(O)c(C(C)(C)C)c1` as the compound, how does the outcome read?
A: inactive

Q: With `CN1CCC[C@H]1c1cccnc1` as the compound, how does the outcome read?
A: inactive

Q: For `CCc1nn(C2CCCCC2)c2cc(C3(C#N)CCC(C(=O)O)CC3)ccc12` (centres undefined), which AC50 is on record?
A: 11.5 µM (active)

Q: For `C[C@@H]1C[C@H]2[C@@H]3CCC4=CC(=O)C=C[C@]4(C)[C@@]3(F)[C@@H](O)C[C@]2(C)[C@@]1(O)C(=O)COP(=O)(O)O`, which outcome is on record?
A: inactive

Q: With `CC[C@H](c1ccc(O)cc1)[C@@H](CC)c1ccc(O)cc1` as the compound, how does the AC50 read?
A: 31.4 µM (active)

Q: For `CC(=O)CC(C)(C)O`, which outcome is on record?
A: inactive

Q: With `CCCCC(CC)COC(=O)CCCCC(=O)OCC(CC)CCCC` (centres undefined) as the compound, how does the outcome read?
A: inactive

Q: For `CC(C)(C)CC(C)(C)c1ccc(O)c(-n2nc3ccccc3n2)c1`, which outcome is on record?
A: inactive

Q: With `c1ccc2c(c1)ccc1ccccc12` as the compound, how does the outcome read?
A: inactive
